# Source: PubChem (National Center for Advancing Translational Sciences (NCATS))
# HTT ATP protect – Huntington cell model cytoprotection by ATP luminescence; PC12 HTT-Q103 induced, cytoprotection, ATP luminescence, 40 h; Potency, µM (titrated, usually from 56.4 µM), without a hit: cytoprotection (ATP increase), actives largely listed as activators; actives 0.14% (n = 230,000); further: potency means the concentration at half of the fitted maximal effect; % of control where 0% means no effect; nearly all actives have a fitted effect of over 45% in size
#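 PC12 cells with ecdysone-inducible HTT exon 1 Q103-GFP, induced with 100 nM tebufenozide and co-treated with library compounds in a dose series (1536-well, 1500 cells/well). Cytoprotection read as ATP content by ATPlite luminescence.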
# ALDH1A1 inh – blocks purified human ALDH1A1 activity; P00352; Purified ALDH1A1, NADH fluorescence, propionaldehyde substrate; Potency, µM (titrated, usually from 75.3 µM), for the others: at the top dose activity, negative = inhibition, actives largely listed as inhibitors; actives 7.3% (n = 220,000); AID 1030; active means well fitted inhibition curve with a large enough effect, not every such curve was filed as active; inconclusive means small, poorly fitted or top-dose-only effect, or another doubt; inactive means no such curve, though single readings can be large or run the other way;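 further: potency means the concentration at half of the fitted maximal effect; plate controls were no enzyme wells and a reference inhibitor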
# PNC assembly inh – blocks assembly of the perinucleolar compartment; PC3M PTB-GFP, PNC prevalence imaging, 16 h; stronger effect = lower value; activity change (PNC), negative = inhibition, % at 10 µM; actives 3.1% (n = 140,000);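 active means readout at or below -70, meaning at least 70% loss of cells showing the perinucleolar compartment, a nuclear body marking cancer cells; inconclusive means readout between -30 and a set limit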;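 further: plate controls were DMSO wells for no effect and camptothecin positive control wells for full effect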
#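 Read-out is percentage of cells bearing a perinucleolar compartment, from automated 20x imaging of fixed, Hoechst-stained PC3M PTB-GFP cells. Cells were seeded 4 h, then exposed 16 h to compound (23 nl of library stock) in duplicate plates.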
# CBFb RUNX1 block – inhibitors of human CBF-beta and RUNX1 interaction; AlphaScreen CBFb-His/RUNX1-biotin binding, biochemical; AID 1477; Potency, µM (doses to about 59.8 µM), without a hit: at the top dose activity, negative = inhibition, hits mostly inhibitors; Q01196+Q13951; 230,000 tested, under 10 active; further: % of control where 0% means no effect
#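 Proteins preincubated together for 20 min at RT before compound addition; 15 min later, nickel and streptavidin beads were added and left 90 min prior to AlphaScreen measurement.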
# HttQ103 aggreg – inhibitors of mutant huntingtin aggregate formation in PC12 cells | AID 1688 | actives 1.1% (n = 220,000) | PC12 HttQ103-GFP aggregates, Acumen cytometry, 40 h | Potency, µM (doses to about 46.1 µM), inactives show top-dose activity change, negative = inhibition, usual class: inhibitors; further: potency means the concentration at half of the fitted maximal effect; on the % scale 0 is the no-effect control and ±100 the full control effect; nearly all actives have a fitted effect of over 60% in size
#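 Multiplexed with ATP-based cell death, this channel scores GFP aggregates in PC12 cells expressing inducible HTTex1-Q103-GFP. Induction used 100 nM tebufenozide; compounds were tested in concentration series.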
# HPGD inh – blocks human HPGD enzyme activity | P15428 | purified HPGD, NADH fluorescence kinetic, PGE2 substrate | Potency, µM, without a hit: at the top dose activity change, negative = inhibition, most hits filed as inhibitors | actives 4.3% (n = 150,000); active means well fitted inhibition curve with a large enough effect, not every such curve was filed as active; inconclusive means small, poorly fitted or top-dose-only effect, or another doubt; inactive means no such curve, though single readings can be large or run the other way; further: potency means the concentration at half of the fitted maximal effect; on the % scale 0 is the no-effect control and ±100 the full control effect
# Target sequence (P15428 whole entry, looked up): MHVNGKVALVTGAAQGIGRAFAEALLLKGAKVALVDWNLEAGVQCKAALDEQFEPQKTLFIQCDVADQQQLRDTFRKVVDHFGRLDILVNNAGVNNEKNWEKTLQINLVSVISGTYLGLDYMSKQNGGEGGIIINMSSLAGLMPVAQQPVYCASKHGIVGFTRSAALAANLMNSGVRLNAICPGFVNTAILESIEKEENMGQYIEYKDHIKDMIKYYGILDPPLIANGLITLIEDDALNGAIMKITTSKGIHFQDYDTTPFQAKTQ
#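 20 nM HPGD preincubated 15 min at room temperature with compound in 50 mM Tris-HCl pH 8, 0.01% Tween 20. Started with 1 mM NAD+ and 30 uM prostaglandin E2; NADH fluorescence (360/450 nm) read 5 times over 30-s intervals, last minus first.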
# Active calls of the source: *; ? = inconclusive; . = no result shown; [ ] = another dose, or the depositor's remark. A selection: hits, their analogues and other compounds. The true share with any hit is near 11%. Unless noted, the call rests on the fitted dose curve; in most records, active means well fitted curve in the direction sought with a large enough effect; inconclusive means small, poorly fitted or top-dose-only effect, or another doubt; inactive means no such curve, though single readings can be large; an effect the other way counts as inactive or inconclusive.
SMILES,HTT ATP protect,ALDH1A1 inh,PNC assembly inh,CBFb RUNX1 block,HttQ103 aggreg,HPGD inh
Cc1cc(C)nc(SCc2nnc(SCC(=O)Nc3nc(-c4ccccc4)cs3)n2-c2ccccc2)n1,13.2%,-9.9%,-5.2,3.0%,7.0%,-13.6%
CC1=C/C(=N\NC(=S)Nc2cccnc2)CC(C)(C)C1,-56.2%[10 µM],11.9µM*,.,-22.6%,?,.
O=C(O)CC/C(=N/NC(=O)c1cn(-c2ccccc2)nc1-c1ccccc1)C(=O)O,9.0%[10 µM],4.47µM*,12.9,0.3%,13.9%,-17.9%
COc1ccc(N2C(=O)CC(N3CCCCC3)C2=O)cc1 (configuration not stated),-3.4%[10 µM],17.8µM*,.,2.4%,10.0%,.
CN1CCN(c2nc(-c3ccc4c(c3)OCO4)nc3ccccc23)CC1,-20.1%,?,.,.,.,.
COC(=O)c1ccccc1-c1ccc(C(c2c(C)[nH][nH]c2=O)c2c(C)[nH][nH]c2=O)o1,-28.7%[10 µM],10.7%,.,0.9%,-33.3%[9.22 µM],.
CC1=NN(C(N)=S)C(=O)C1N=Nc1cccc2ccccc12 (configuration not stated),.,14.1µM*,.,?,.,.
O=c1cc(O)c2sc3nc(-c4cccnc4)cc(C(F)(F)F)c3c2[nH]1,.,8.91µM*,13.9,-2.9%,0.6%,?
CC(C)NC(=O)N1CC[C@@]2(CCCN(C(=O)c3cc(C(F)(F)F)cc(C(F)(F)F)c3)C2)C1,7.4%,-1.2%,.,.,.,-1.9%
COc1ccc(N2C(=O)CC3(CCCC3)CC2=O)cc1,3.16µM*,4.8%,101.3,-2.1%,14.6%,-13.8%
CCN(CC)C(=O)c1ccc(C(=O)c2ccccc2)cc1,-38.1%,?,40.9,0.4%,-4.8%,1µM*
CC(=O)NCCNc1cc(-c2ccccc2CN(C)C)ncn1,14.6%,?,.,.,.,.
Cn1c(-c2sc3cc(C(F)(F)F)cnc3c2-c2cccnc2)n[nH]c1=S,12.7%,?,38.4,-1.1%,-1.8%,28.2µM*
CN1c2ccsc2/C(=N/Nc2ccc(F)cc2)CS1(=O)=O,.,1.0%,.,-16.9%,23.1%,.
O=C(CCNc1cccc(F)c1)c1cccc([N+](=O)[O-])c1,-2.4%,0.631µM*,.,-24.4%,9.5%,.
Cc1ccc(/C=C/C(=O)c2ccccc2O)cc1,10.3%[10 µM],.,.,17.5%,11.5%[9.22 µM],.
O=S(=O)(Cc1ccccc1)N1CCCCC1,28.6%,-3.7%,23.4,-10.8%,10.4%,31.6µM*
CC1CCC2C(=O)N3C(CCC(C)[C@@H]3c3ccc(-c4ccco4)cc3)C(=O)N2C1c1cccc(N2CCCC2=O)c1 (some centres not stated),11.9%[10 µM],?,.,4.2%[13.1 µM],.,.
COc1ccc(CNc2ncncc2-c2ccc3c(c2)OCO3)c(OC)c1,3.1%,?,.,.,.,-25.8%
O=C(NCCCNc1ccc([N+](=O)[O-])cc1)C(F)(F)F,.,?,24.8,0.2%,-9.3%,20µM*
OC(CNC1CCCCC1)COCCOc1ccc(Br)cc1 (configuration not stated),8.4%[10 µM],9.5%,-6.5,-2.3%,-8.3%,-0.5%
Cc1c(/C=N/Nc2ccc(F)cc2)c(O)n(C)c(=O)c1C#N,7.0%[10 µM],3.55µM*,.,-2.8%,-1.6%[9.22 µM],.
Cn1c2c(c(=O)n(C)c1=O)CN(CC1CCCO1)CN2 (configuration not stated),-10.7%,-3.4%,27.5,2.6%,-9.0%,.
O=C(O)CCCC/C=C\C[C@@H](O)/C=C/C=C/C=C\[C@@H](O)CCCC(=O)O,-18.2%,9.5%,.,7.1%,.,-14.8%
CN(C)S(=O)(=O)c1ccc(Cl)c(NC(=O)CSc2nc3c(cc2C#N)C(=O)CC(C)(C)C3)c1,.,?,-108.7*,-2.9%,?,-15.7%
Cc1cc(C(=O)CSc2nnc(-c3ccccc3F)o2)c(C)n1Cc1cccs1,11.1%[10 µM],0.7%,?,?,?,-6.7%
C/C(Cc1ccccc1)=N\NC(=O)CCCCCC(=O)N/N=C(\C)Cc1ccccc1,-15.0%,11.2µM*,90.1,3.3%,7.3%,-1.1%
COc1cc(/C=C(\C#N)C(=O)N2CCOCC2)cc(Br)c1O,1.9%[10 µM],?,?,-3.0%,10.5%,25.1µM*
